Assay outcomes: PubChem, several laboratories
Rows were chosen to be rich in hits. Some 3.1% of all compounds tested hit in one or more screens of this group.
PREPL inhibitor – inhibitors of human prolyl oligopeptidase-like enzyme PREPL | recombinant PREPL, fluorescence polarization activity-based probe | inhibition, % at 5.96 µM | 320,000 tested, 0.68% active | AID 2751; in the data active = inhibition above about 43%;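 also: 0% = enzyme with DMSO and 100% = wells lacking enzyme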
Target sequence (Q4J6C6 whole entry, looked up): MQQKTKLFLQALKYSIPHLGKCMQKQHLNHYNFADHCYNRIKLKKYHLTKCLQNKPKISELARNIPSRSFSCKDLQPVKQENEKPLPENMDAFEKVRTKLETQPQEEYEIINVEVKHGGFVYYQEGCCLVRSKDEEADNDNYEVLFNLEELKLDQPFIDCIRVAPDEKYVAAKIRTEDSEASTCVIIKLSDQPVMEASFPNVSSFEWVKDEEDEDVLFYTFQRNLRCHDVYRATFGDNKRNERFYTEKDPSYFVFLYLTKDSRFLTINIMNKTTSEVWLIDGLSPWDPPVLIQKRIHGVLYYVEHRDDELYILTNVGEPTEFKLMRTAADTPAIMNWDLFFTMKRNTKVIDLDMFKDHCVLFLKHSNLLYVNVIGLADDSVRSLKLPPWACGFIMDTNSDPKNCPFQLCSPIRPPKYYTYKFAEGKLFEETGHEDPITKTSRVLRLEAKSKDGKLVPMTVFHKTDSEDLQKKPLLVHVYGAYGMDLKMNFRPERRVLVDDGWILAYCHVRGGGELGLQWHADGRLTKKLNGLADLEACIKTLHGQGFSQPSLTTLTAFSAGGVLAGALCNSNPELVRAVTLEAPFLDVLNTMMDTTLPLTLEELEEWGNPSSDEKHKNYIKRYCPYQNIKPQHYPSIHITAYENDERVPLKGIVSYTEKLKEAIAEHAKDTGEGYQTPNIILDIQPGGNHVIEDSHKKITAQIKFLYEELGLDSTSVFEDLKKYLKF
MEKK3 PB1 HTS – modulators (inhibitors or enhancers) of MEK5 binding to human MEKK3 PB1 domain; bead-based flow cytometry, Alexa488-MEK5 binding to MEKK3; actives lie on both sides; 0 = blocked by unlabeled MEK5, 100 = vehicle; binding response (% of control), % at 10 µM; 290,000 tested, 1.4% active; Q99759;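 active = binding response more than 3 SD above or below the average of its plate-row segment, actives on both sides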;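 also: Alexa488 bead fluorescence after subtracting the streptavidin-only scavenger bead signal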
ATG4B inh – blocks human ATG4B protease cleavage of LC3 substrate; inhibition, % at 8.33 µM; ATG4B cleavage of LC3-PLA2, NBD-HPC fluorescence, 1 h; 340,000 tested, 0.51% active; AID 504462; Q9Y4P1; in the data active = inhibition above about 40%
MEKK2wt PB1 HTS – raises or lowers MEK5 binding to wildtype human MEKK2 PB1 domain; Q9Y2U5; bead flow cytometry, Alexa488-MEK5 binding to MEKK2 WT; actives lie on both sides; binding response (% of control), % at 10 µM; 290,000 tested, 1.1% active; AID 1531; in the data active = binding response below about 67% or above about 130%
UBC13 polyUb – blocks human UBC13 polyubiquitin chain formation; P61088; TR-FRET; inhibition, % at 20 µM; 330,000 tested, 0.47% active; in the data active = inhibition above about 45%, passing the limit was not always enough
MEKK2mut PB1 HTS – signal of MEK5 binding to mutant human MEKK2 PB1 domain | bead flow cytometry, Alexa488-MEK5 binding to MEKK2 mutant | percent response, % at 10 µM | 290,000 tested, 0.35% active | AID 1530; in the data active = percent response above about 24%, passing the limit was not always enough
MEKK2wt confirm – raises or lowers MEK5 binding to wildtype human MEKK2, retest | shares compounds with MEKK3 PB1 HTS | AID 1892 | 5,900 tested, 2.4% active | binding response (% of control), % at 10 µM | bead flow cytometry, Alexa488-MEK5 binding to MEKK2 WT; actives lie on both sides; in the data active = binding response below about 16% or above about 210%; inactive = in between
MEKK2mut-MEK5 – signal of MEK5 binding to mutant human MEKK2, retest | shares compounds with MEKK3 PB1 HTS | bead flow cytometry, Alexa488-MEK5 binding to MEKK2 mutant | percent response, % at 10 µM | 5,900 tested, 2% active | AID 1893; in the data active = percent response mostly above about 71%, no sharp cut-off; inactive = mostly below about 38%;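 also: higher means compound restores mutant binding toward wildtype level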
MEKK3 confirm – confirmation of inhibitors of MEK5 binding to human MEKK3; AID 1894; binding response (% of control), % at 10 µM; 5,900 tested, 1.8% active; shares compounds with MEKK3 PB1 HTS; bead flow cytometry, Alexa488-MEK5 binding to MEKK3; stronger effect = lower value;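 active = binding response below 72% of control, or above a set upper limit, though filed actives all read lower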;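 also: 100% = DMSO only wells and 0% = binding blocked by excess unlabeled MEK5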
Active calls of the source: *; . = not tested or not shown; [ ] = another dose, or the depositor's remark.

SMILES	PREPL inhibitor	MEKK3 PB1 HTS	ATG4B inh	MEKK2wt PB1 HTS	UBC13 polyUb	MEKK2mut PB1 HTS	MEKK2wt confirm	MEKK2mut-MEK5	MEKK3 confirm
CSc1nc2nc3c(cc2c(=O)n1-c1ccc(C)cc1)COC(C)(C)C3	10	129*	-9	116	-1	29	100	-2	104
CC(C)CC(=O)NC(=S)Nc1cccc(NC(=O)c2ccccc2)c1	-17	154*	-3	105	3	-1	105	3	103
CC(=O)N1c2ccccc2[C@@H](C)[C@@H]1C	22	.	5	.	-10	.	.	.	.
CCN(CC)CCN(C(=O)c1ccc(C(=O)c2ccccc2)cc1)c1nc2cc3c(cc2s1)OCO3	15	110	18	157*	11	31*	151	22	110
CC1C(C#N)=C(N)OC2=C1C(=O)CC(c1ccccc1)C2 (stereo unspecified)	12	97	-28	95	8	2	.	.	.
Cc1ccc(C(=O)Nc2ccnc(-c3ccncc3)n2)cc1	5	100	3	98	0	-5	.	.	.
COCCN(C(=S)Nc1ccc(OC)cc1)C1CCN(C(C)C)CC1	2	134*	12	109	1	1	100	7	105
COc1ccc(-c2n[nH]c(C)c2-c2cscn2)c(O)c1	-7	133*	-1	130	6	29	101	-12	98
S=C(Nc1ccccc1Cl)NC1CCN(Cc2ccccc2)CC1	-3	69*[inhibitor]	8	101	0	-1	100	6	101
CC1Sc2ccc(S(=O)(=O)N3CCC(C(=O)N4CCN(C)CC4)CC3)cc2NC1=O (stereo unspecified)	12	100	4	102	-12	-1	.	.	.
Cc1[nH]c(C)c(S(=O)(=O)N2CCCCC2)c1C(=O)N1CCCCC1	-4	101	5	105	5	4	.	.	.
CNC(=S)N/N=C(\C)c1ccccc1	-1	132*	18	128	1	28	109	2	103
CCC1(c2ccc(OC)cc2)NC(=O)N(CC(=O)NC2CCCCC2C)C1=O (stereo unspecified)	3	.	3	.	-1	.	.	.	.
Cc1nc(SCC(=O)O)c(C#N)c(-c2ccco2)c1C(=O)N(C)C	3	93	-5	96	14	-13	.	.	.
COc1cc2c(cc1OC)C(c1ccc(-c3ccc(Cl)c(Cl)c3)o1)=NCC2	9	105	-7	149*	5	28	152	49	113
CC(=O)c1ccc(N(C(=O)c2ccco2)C(C(=O)NC2CCCC2)c2cccs2)cc1 (stereo unspecified)	7	101	0	97	-1	-4	.	.	.
CCOCCCNC(=S)Nc1cc(C)cc(C)c1	13	141*	8	116	-22	1	104	-2	106
CCOc1ccccc1N/C(=N/c1nc(C)cc(C)n1)NC(=O)Nc1ccc(Cl)c(Cl)c1	-2	72*[inhibitor]	.	94	-17	-1	100	-5	102
Cc1cccc(CN2CCN(C(c3ccccc3)c3ccc(Cl)cc3)CC2)c1 (stereo unspecified)	-12	106	7	155*	12	13	150	23	103
O=C(Cc1cccc2ccccc12)N/N=C/c1ccncc1	6	100	-6	97	2	-7	.	.	.
O=C(O)C(c1ccccc1)N1C(=O)/C(=C\c2ccc(-c3ccccc3Cl)o2)SC1=S (stereo unspecified)	18	97	27	90	-82	-8	.	.	.
COc1ccc(-c2cnc3n2CCCCC3)cc1	7	98	4	102	2	5	.	.	.
O=C(NCCCN1CCCC1=O)c1cc(-c2ccc3c(c2)OCO3)nc2ccccc12	-10	101	0	93	-3	0	.	.	.
CC(NCCC(c1ccccc1)c1ccccc1)c1ccccc1 (stereo unspecified)	-33	99	5	145*	38	12	130	13	104
O=[N+]([O-])c1cc(CN2CCCC2)ccc1Sc1ccc(Cl)cc1	-10	109	-1	149*	18	34	122	15	105
SMILES	PREPL inhibitor	MEKK3 PB1 HTS	ATG4B inh	MEKK2wt PB1 HTS	UBC13 polyUb	MEKK2mut PB1 HTS	MEKK2wt confirm	MEKK2mut-MEK5	MEKK3 confirm
CC(c1ccccc1)N1C(=O)NC(NC(=O)c2cccnc2)(C(F)(F)F)C1=O (stereo unspecified)	1	0.0*[inhibitor]	-17	0.0*[inhibitor]	0	-3	97	-8	96
Cc1sc2ncn(CC(=O)NC3CCCCC3)c(=O)c2c1C	5	.	8	.	6	.	.	.	.
O=C(CCCOc1ccccc1)Nc1ccc(S(=O)(=O)N2CCOCC2)cc1	-6	101	-12	102	-4	6	.	.	.
CCn1c(C)c(C)c2cc(C(=O)NCCCN3CCN(C)CC3)ccc21	-2	100	-4	99	13	12	.	.	.
Cc1ccc(N/C(CSC(N)=O)=N/S(=O)(=O)c2ccccc2)cc1	-2	125*	-11	116	-9	4	99	-2	105
OCCCCNCc1ccc(OCc2ccccc2Cl)cc1	17	101	6	163*	15	27*	170	41	111
O=C(NNC(=S)Nc1ccccc1)c1ccccc1[N+](=O)[O-]	1	5.0*[inhibitor]	0	7.0*[inhibitor]	-2	-18	109	3	103
Cc1cc(N/N=C/c2ccccc2Br)nc2ccccc12	16	99	0	144*	7	22	136	13	104
O=C(NCc1cccnc1)c1cccc(S(=O)(=O)Nc2cccc(Cl)c2)c1	-3	.	-7	.	14	.	.	.	.
COC(=O)C1=C(C(=O)OC)[C@@H]2N(C)c3ccc(OC)cc3[C@@]23C[C@@H](C(=O)OC)N(C(=O)c2cccs2)C3=N1	-2	98	4	93	-8	-8	.	.	.
CCN(C(=O)CSc1nnnn1-c1ccccc1)c1c(N)n(Cc2ccccc2)c(=O)[nH]c1=O	-9	67*[inhibitor]	1	99	11	0	105	7	108
CCCn1c(SCC(=O)Nc2cc(Cl)ccc2Cl)n[nH]c1=O	1	103	-3	99	-2	0	.	.	.
